# Test results taken from PubChem BioAssay AID2100 (National Center for Advancing Translational Sciences (NCATS), 2009).
# Screen size: about 300,000 compounds; about 1,200 (0.4%) were called active. Not shown: some 3% with an inconclusive outcome. Calls come from the whole dose curve; as a rule, active = well fitted inhibition curve with a large enough effect; inconclusive = small, poorly fitted or top-dose-only effect, or another doubt; inactive = no such curve, though single readings can be large or run the other way. Shown is part of a subset that was picked to be rich in actives. A call without a number means that no potency is given here.
# Biological target: Lysosomal alpha-glucosidase (Homo sapiens) (UniProt P10253)
# Test: qHTS Assay for Inhibitors and Activators of Human alpha-Glucosidase Cleavage of Glycogen;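 note: the screen sought inhibitors and activators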
# Conditions: recombinant GAA, glycogen substrate, Amplex Red glucose oxidase fluorescence; series mostly up to 76.4 µM
# Source text: NIH Chemical Genomics Center [NCGC] NIH Molecular Libraries Probe Production Centers Network [MLPCN] MLPCN Grant: R03 MH084841-01 Assay Submitter (PI): Wei Zheng NCGC Assay Overview: Alpha-glucosidase is responsible for the hydrolysis of terminal, non-reducing 1,4-linked alpha-D-glucose residues, which releases alpha-D-glucose. It is a lysosomal hydrolase that is required for the degradation of a small percentage (1-3%) of cellular glycogen in humans. Deficiency of this enzyme results in glycogen-storage disease type II (GSDII), also referred to as Pompe disease, an autosomal recessive disorder. Structurally normal glycogen is accumulated in the lysosomes and cytoplasm in affected patients, primarily in muscle tissues. Excessive glycogen storage within lysosomes may interrupt normal functioning of other organelles and leads to cellular injury. In turn, this leads to enlargement and dysfunction of the entire organ involved (eg: cardiomyopathy and muscle weakness). It has been reported that the improper folding and trafficking of alpha-glucosidase resulting from genetic mutations may account for a significant number of Pompe patients. […] We optimized this alpha-glucosidase assay in 1536-well plate format for identification of novel small molecule inhibitors or activators with structures other than the sugar analogs in order to develop new pharmacological chaperones. Previous assays of alpha-Glucosidase have utilized a non-natural fluorescent substrate to probe enzyme activity. The present assay measures enzyme activity on glycogen using a coupled-assay system to glucose oxidase.
# NCGC Assay Protocol Summary: This is an enzyme assay using glycogen from bovine liver (Sigma catalog #: G0885) as the substrate and recombinant human alpha-glucosidase as the enzyme preparation. Upon hydrolysis of the substrate, the glucose product can be detected using the Amplex Red Glucose Oxidase Assay Kit (Invitrogen catalog #: A22189). The product of this reaction can be read with a fluorescence plate reader with an excitation at 573 nm and an emission at 610 nm. Data were normalized to the controls for basal activity (without enzyme) and 100% activity (with enzyme). The AC50 values were determined from concentration-response data modeled with the standard Hill equation. Assay buffer for enzyme reaction: 50 mM citric acid (titrated with potassium phosphate to pH 5.0), 0.01% Tween-20 (pH 5.0 is an optimal condition for this enzyme assay) Assay buffer for Amplex Red reaction: Tris-HCl, pH 7.5 1536-well assay protocol for the alpha-glucosidase assay: (1) Add 2 ul/well alpha-glucosidase enzyme solution (4 nM final) (2) Add 23 nL compounds in DMSO solution. The final titration was 0.7 nM to 77 uM. (3) Add 1 ul of glycogen substrate solution (30 ug) (4) Incubate at 37 C for 40 min (5) Add 2 ul tris-HCl buffer with Amplex Red reagents (6) Incubate 45 min at room temperature. (7) Detect the assay plate in a ViewLux plate reader (PerkinElmer) with Ex=573 nm and Em=610nm. Keywords: Alpha-glucosidase, Pompe Disease, pharmacological chaperone, chaperone therapy, high throughput screening, alpha-glucosidase inhibitor, MLSMR, MLSCN, NIH Roadmap, qHTS and NCGC
# Potency is the fitted concentration of half-maximal effect.
row,SMILES,Potency
1,Fc1ccc(N2CCN(Cc3ccc4c(c3)OCO4)CC2)cc1,inactive
2,Oc1cc2c(cc1CN1CCN(c3ccccc3)CC1)OCO2,2000 nM (active)
3,Cn1cc(/C=C/c2nc3ccccc3c(=O)n2-c2ccccc2)c2ccccc21,inactive
4,CC(C)c1ccc(O)c(CN2CCN(c3ccccc3)CC2)c1,inactive
5,Cc1ccc(NC(=O)N(Cc2ccc3c(c2)OCO3)C2CCN(Cc3ccccc3)CC2)cc1F,inactive
